# AmpC no deterg = qHTS Inhibitors of AmpC Beta-Lactamase (assay without detergent); actives 0.52% (n = 330,000); AmpC nitrocefin hydrolysis, absorbance 480 nm, 0.0001% Triton; P00811; Potency, µM (titrated, usually from 57.1 µM), for the others: top-dose activity change, negative = inhibition, usual class: inhibitors;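 further: potency means the concentration at half of the fitted maximal effect; plate controls were no compound for no effect and no enzyme for full effect; nearly all actives have a fitted effect of over 20% in size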
# Target sequence (P00811 whole entry, looked up): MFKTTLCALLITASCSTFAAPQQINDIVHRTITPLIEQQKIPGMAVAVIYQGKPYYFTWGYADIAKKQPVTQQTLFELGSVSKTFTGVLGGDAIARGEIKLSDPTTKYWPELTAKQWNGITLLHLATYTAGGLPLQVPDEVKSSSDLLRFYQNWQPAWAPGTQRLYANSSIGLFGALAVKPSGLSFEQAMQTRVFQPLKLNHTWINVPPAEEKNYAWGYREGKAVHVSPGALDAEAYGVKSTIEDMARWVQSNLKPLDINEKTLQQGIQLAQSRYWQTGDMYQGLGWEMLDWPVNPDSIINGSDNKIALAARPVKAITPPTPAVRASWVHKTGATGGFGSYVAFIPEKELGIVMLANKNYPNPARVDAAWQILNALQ
#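 AmpC (5.3 nM in the dispensed reagent) in 20 mM phosphate pH 7.0 with 0.01% (detergent screen) or 0.0001% Triton X-100 was preincubated with compounds for 15 min at room temperature. Nitrocefin was then added from an 800 uM solution, and hydrolysis was followed at 480 nm.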
# Shiga inhibitor = A qHTS for Small Molecule Inhibitors of Shiga Toxin; Vero cells, Shiga toxin protein synthesis inhibition reporter; inhibition, % at 38.7 µM; actives 9.2% (n = 290,000); AID 2315, 2010; in the data active means inhibition mostly above about 28%, no sharp cut-off; inactive means mostly below about 43%; further: 0% is about no effect
# AMA1 RON2 block = qHTS for Inhibitors of AMA1-RON; Towards Development of Antimalarial Drug Lead: Primary Screen | Potency, µM (highest dose often 58.2 µM), for the others: at the highest dose activity change, negative = inhibition, usual class: inhibitors | AlphaScreen AMA1-biotinylated RON2 peptide binding | actives 0.2% (n = 360,000) | Plasmodium falciparum AMA1 (3D7) - RON2 peptide interaction;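 further: potency means the concentration at half of the fitted maximal effect; 0% = vehicle wells and -100% = peptide control; nearly all actives have a fitted effect of over 45% in size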
#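 AMA1 (3D7) with his tag at 25 nM final met compounds first, then biotinylated RON2 peptide at 25 nM; detection used donor plus acceptor beads, 10 µg/mL apiece, read by AlphaScreen after 30 min at room temperature.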
# SARS PLpro yeast = qHTS of Yeast-based Assay for SARS-CoV PLP | S. cerevisiae expressing SARS-CoV PLpro, growth rescue | Potency, µM (highest dose often 32.9 µM), without a hit: at the top dose activity, positive = growth rescue, hits mostly activators | actives 0.19% (n = 330,000) | AID 485353, 2010; calls by dose curve; further: potency means the concentration at half of the fitted maximal effect; 0% is about no effect; nearly all actives have a fitted effect of over 55% in size
# AmpC inh detg = qHTS Inhibitors of AmpC Beta-Lactamase (assay with detergent); AmpC hydrolysis of nitrocefin, absorbance 480 nm, 0.01% Triton; Potency, µM (top dose mostly 114 µM), for inactives: at the top dose activity change, negative = inhibition, usual class: inhibitors; actives 0.041% (n = 370,000); AID 485294, 2010;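 further: potency means the concentration at half of the fitted maximal effect; 0% = no-compound wells and -100% = no-enzyme wells; nearly all actives have a fitted effect of over 25% in size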
#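 AmpC (5.3 nM in the dispensed reagent) in 20 mM phosphate pH 7.0 with 0.01% (detergent screen) or 0.0001% Triton X-100 was preincubated with compounds for 15 min at room temperature. Nitrocefin was then added from an 800 uM solution, and hydrolysis was followed at 480 nm.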
# Cycloheximide cs = Cycloheximide Counterscreen for Small Molecule Inhibitors of Shiga Toxin; actives 12% (n = 300,000); cell reporter, cycloheximide protein synthesis inhibition counterscreen; max response, %; in the data active means max response mostly above about 13%, no sharp cut-off; inactive means mostly below about 14%; further: read at 38.3 µM for the half of the compounds with a filed dose; 0% is about no effect
# * hit, by the source's call; u = inconclusive; x = no result given. This excerpt belongs to a sample that is enriched for hits. Unless noted, the call rests on the fitted dose curve; in most records, active means well fitted curve in the direction sought with a large enough effect; inconclusive means small, poorly fitted or top-dose-only effect, or another doubt; inactive means no such curve, though single readings can be large; an effect the other way counts as inactive or inconclusive.
SMILES,AmpC no deterg,Shiga inhibitor,AMA1 RON2 block,SARS PLpro yeast,AmpC inh detg,Cycloheximide cs
COc1ccc(C(=O)Nc2ccc(NC(=O)c3ccco3)c(Cl)c2)cc1OC,-30%,19,-27%,-3%,0%,-4
COc1ccc(-c2cc(=NCC(=O)O)c3ccccc3o2)cc1,-24%,62*,18%,-4%,0%,28*
CCCCN(C(=O)CSc1nc(CCC)cc(=O)[nH]1)c1c(N)n(Cc2ccccc2)c(=O)[nH]c1=O,14%,x,2%,1%,x,x
C/C(=N\NC(=O)c1cccc(F)c1)c1ccc(Br)s1,-7%,24,46%,1%,3%,39*
CC(=O)Nc1ccc(NC(=O)c2ccc(COc3ccccc3Br)o2)cc1,22%,-3,-1%,1%,2%,2
COC(=O)c1c(C)[nH]c(C(=O)OCc2ccc(F)cc2)c1C,-5%,134*,-4%,-2%,3%,78*
O=C(NC(Cc1ccccc1)c1nc2ccccc2[nH]1)c1ccc(Cl)c([N+](=O)[O-])c1 (configuration not stated),-40%,4,-4%,-2%,0%,1
Cc1cccc(NC(=O)/C(C#N)=C/c2cn(CC(=O)NCc3ccco3)c3ccccc23)c1C,14µM*,-11,0%,4%,-12%,-3
CN1C(=O)/C(=C/C=C2\SCCN2C)N(C)C1=S,-13%,121*,-15%,1%,2%,49*
COc1cc(/C=C2\SC(c3ccc(C)cc3)=NC2=O)ccc1O,-29%,52*,0%,-10%,-2%,23*
CC(=O)c1ccc(Nc2ncnc3c2oc2ccccc23)cc1,-21%,66*,-7%,1%,u,57*
CCOC(=O)N1CCN(C(=O)c2ccc(CS(=O)(=O)c3ccccc3OC)o2)CC1,11%,26,0%,1%,2%,18
O=C(COC(=O)c1ccccc1)c1ccc(Br)cc1,-16%,115*,-2%,10%,3%,47*
CN(C)C(CNC(=O)CCS(=O)(=O)c1ccccc1)c1ccccc1 (configuration not stated),-5%,15,3%,2%,-9%,9
CNC(=O)c1cc(C(=O)c2ccc(Cl)cc2)c[nH]1,-4%,56*,u,-4%,-14%,24*
O=C(CCCOc1ccc(Cl)cc1Cl)NCCc1nnc2ccccn12,55%,19*,-5%,2%,-5%,15
CCOc1ccc(NC(=O)c2ccncc2)cc1,-39%,5,0%,0%,-10%,17*
O=C1CCCC(O)=C1N=Nc1c(Cl)cc(C(F)(F)F)cc1Cl,-27%,17,7%,-2%,-4%,6
CN(C)c1ccc(C(=O)OCC(=O)c2cccs2)cc1,0%,71*,5%,7%,-1%,45*
COCC(=O)Nc1nnc(SCC(=O)N2C(C)CCCC2C)s1 (configuration not stated),-11%,-6,-6%,0%,u,-4
CCc1cccc2c1NC(=O)C2(O)N1CCCC(C)C1 (configuration not stated),-8%,x,0%,2%,-8%,12
Nc1nnc(CSCc2ccc(Cl)cc2)s1,-12%,-11,3%,-22%,u,-3
COc1ccc(OCCOC(=O)c2[nH]c(C)c(C(C)=O)c2C)cc1,-5%,30,-6%,-1%,4%,27*
COc1ccc2nc(NC(=O)C3COc4ccccc4O3)sc2c1 (configuration not stated),-30%,77*,-16%,-5%,-11%,30*
Cc1ccc(S(=O)(=O)n2c([N+](=O)[O-])cnc2C)c(C)c1C,-17%,-3,0%,14%,-13%,-1
CC1CCN(C(=O)Cn2nnc(-c3ccccc3)n2)CC1,-3%,83*,0%,-4%,u,30*
CC(C)N(C(=O)COC(=O)c1ccc(O)cc1)C(C)C,4µM*,-4,3%,0%,-2%,-2
CCCCCCOC(=O)c1ccc(OC(=O)c2cccnc2)cc1,71%,58*,6%,2%,u,32*
Cc1ccc(N2C(=O)c3ccccc3NC2(C(=O)O)c2ccccc2)cc1Cl (configuration not stated),-32%,99*,6%,0%,2%,66*
